Reference: PubChem BioAssay (NCI)
About 79,000 compounds went through this panel and 15% of them were active in at least one assay; those are over-represented in the sample as a whole. Unmarked numbers belong to inactive results. The source made the active and inactive calls. No stated cut-off is given here; in the data, active means growth inhibition above about 70%; inactive means the rest.

How the values were obtained:
[1] = NCI Yeast Anticancer Drug Screen. Data for the wt2 strain (AID 169);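 further: 0% = growth of vehicle-treated yeast cultures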; settings: S. cerevisiae wt2 strain growth inhibition, hits give high values
Method in brief: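 This strain belongs to a panel of yeast strains with defined genetic alterations in DNA damage repair or cell cycle control. Compounds are applied, and growth inhibition is measured against vehicle-treated cultures.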

[2] = NCI Yeast Anticancer Drug Screen. Data for the mlh1 strain (AID 171);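 further: 0% = growth of vehicle-treated control cultures of the same strain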; settings: S. cerevisiae mlh1 strain growth inhibition, hits give high values
Method in brief: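 Growth of the mutant yeast strain after compound exposure, expressed as inhibition relative to vehicle-only controls.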

[3] = NCI Yeast Anticancer Drug Screen. Data for the sgs1 strain (AID 173);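 further: 0% = growth of vehicle-only control cultures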; settings: S. cerevisiae sgs1 mutant, hits give high values
Method in brief: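 Growth of a yeast strain bearing a defined genetic alteration is measured after compound treatment. Inhibition is expressed relative to vehicle-only controls.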

[4] = NCI Yeast Anticancer Drug Screen. Data for the mlh1 rad18 strain (AID 175); settings: S. cerevisiae mlh1 rad18 strain growth inhibition, hits give high values
Method in brief: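 Read-out is yeast growth inhibition, calculated against vehicle-only controls. The compound was applied to a strain engineered with DNA damage repair alterations.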

[5] = NCI Yeast Anticancer Drug Screen. Data for the rad18 strain (AID 177); settings: S. cerevisiae rad18 mutant growth inhibition, hits give high values
Method in brief: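 Growth of the mutant yeast strain after compound exposure, normalised to vehicle-only cultures.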

[6] = NCI Yeast Anticancer Drug Screen. Data for the rad52 strain (AID 147);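 further: 0% = growth of vehicle-treated control cultures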; settings: S. cerevisiae rad52 mutant growth inhibition, hits give high values
Method in brief: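 Compounds are applied to a genetically defined yeast strain lacking normal DNA damage repair, and inhibition of growth is expressed relative to cultures given vehicle only.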

[7] = NCI Yeast Anticancer Drug Screen. Data for the wt1 strain (AID 149);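 further: 0% = growth of vehicle-treated wt1 cultures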; settings: S. cerevisiae wt1 strain (SPY 50644) growth inhibition, hits give high values
Method in brief: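 Yeast wt1 strain exposed to compounds; growth inhibition measured relative to vehicle-treated controls.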

[8] = NCI Yeast Anticancer Drug Screen. Data for the rad50EPP+ strain (AID 151);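 further: 0% = growth of vehicle-treated control cultures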; settings: S. cerevisiae rad50 mutant strain, hits give high values
Method in brief: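 Compounds were applied to the rad50EPP+ yeast strain, which bears a defined DNA repair alteration, and growth inhibition was determined relative to vehicle-treated cultures.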

[9] = NCI Yeast Anticancer Drug Screen. Data for the mgt1 strain (AID 153); settings: S. cerevisiae mgt1 mutant growth inhibition, hits give high values
Method in brief: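 Strain: mgt1 yeast, one of a set carrying defined DNA damage repair or cell cycle control alterations. Compound-treated growth compared with vehicle.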

[10] = NCI Yeast Anticancer Drug Screen. Data for the rad50 strain (AID 155);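 further: 0% = growth of vehicle-only cultures of the same strain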; settings: S. cerevisiae rad50 strain growth inhibition, hits give high values
Method in brief: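 Yeast carrying a defined DNA repair defect were exposed to test compounds, and growth was compared with vehicle-treated controls to give percent inhibition.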

[11] = NCI Yeast Anticancer Drug Screen. Data for the mec2-1 strain (AID 157); settings: S. cerevisiae mec2-1 strain, hits give high values
Method in brief: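 Strain: mec2-1 (DNA repair/cell cycle alteration). Compound exposure, then growth measured; inhibition expressed relative to vehicle.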

[12] = NCI Yeast Anticancer Drug Screen. Data for the rad14 strain (AID 159);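 further: 0% = growth of vehicle-treated control cultures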; settings: S. cerevisiae rad14 strain growth inhibition, hits give high values
Method in brief: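 Yeast cells carrying a defined DNA-repair defect were exposed to compounds, and growth inhibition was calculated relative to vehicle-treated control cultures.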

[13] = NCI Yeast Anticancer Drug Screen. Data for the sgs1 mgt1 strain (AID 161);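 further: 0% = growth of cultures given vehicle only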; settings: S. cerevisiae sgs1 mgt1 strain, hits give high values
Method in brief: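 Mutant yeast exposed to compound; growth scored against vehicle-only wells.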

[14] = NCI Yeast Anticancer Drug Screen. Data for the CLN2oe strain (AID 163);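 further: 0% = growth of vehicle-only control cultures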; settings: S. cerevisiae CLN2oe strain, hits give high values
Method in brief: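 Growth of a genetically modified yeast strain is measured after compound exposure and compared with cultures given vehicle alone.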

[15] = NCI Yeast Anticancer Drug Screen. Data for the cln2 rad14 strain (AID 165);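 further: 0% = growth equal to vehicle treated cultures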; settings: S. cerevisiae cln2 rad14 strain, hits give high values
Method in brief: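 Compounds are applied to the cln2 rad14 yeast strain, and growth is then compared with that of vehicle-treated cultures to give inhibition.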

[16] = NCI Yeast Anticancer Drug Screen. Data for the bub3 strain (AID 167); settings: S. cerevisiae bub3 mutant strain, hits give high values
Method in brief: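 Compounds were applied to a genetically altered yeast strain carrying a cell-cycle control defect. Growth inhibition was scored against vehicle-treated controls.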

[17] = at 5.0 µM (retest, dose inferred, filed as 0.5)
[18] = at 50.0 µM (retest, dose inferred, filed as 5.0)

CCCC/C=C/C(CC)(C(=O)OCC)C(=O)OCC
growth inhibition ([1]; at 1.2 µM): -3%
growth inhibition ([1]; at 3.7 µM): -4%
growth inhibition ([1]; at 11.0 µM): -5%
growth inhibition ([1]; at 33.0 µM): -5%
growth inhibition ([1]; at 100.0 µM): -5%
growth inhibition ([2]; at 1.2 µM): -3%
growth inhibition ([2]; at 3.7 µM): -6%
growth inhibition ([2]; at 11.0 µM): -5%
growth inhibition ([2]; at 33.0 µM): -2%
growth inhibition ([2]; at 100.0 µM): 5%
growth inhibition ([3]; at 1.2 µM): -2%
growth inhibition ([3]; at 3.7 µM): 1%
growth inhibition ([3]; at 11.0 µM): 0%
growth inhibition ([3]; at 33.0 µM): 0%
growth inhibition ([3]; at 100.0 µM): 5%
growth inhibition [4, 17]: 7%
growth inhibition [4, 18]: 36%
growth inhibition ([4]; at 50.0 µM): -8.65%
growth inhibition ([5]; at 1.2 µM): -1%
growth inhibition ([5]; at 3.7 µM): 3%
growth inhibition ([5]; at 11.0 µM): 4%
growth inhibition ([5]; at 33.0 µM): 3%
growth inhibition ([5]; at 100.0 µM): 7%

Oc1ccc2ccccc2c1C(c1ccc(Cl)cc1)c1c(O)ccc2ccccc12
growth inhibition ([6]; at 1.2 µM): -39%
growth inhibition ([6]; at 3.7 µM): -23%
growth inhibition ([6]; at 11.0 µM): -17%
growth inhibition ([6]; at 33.0 µM): 51%
growth inhibition ([6]; at 100.0 µM): 84% (active)
growth inhibition ([7]; at 1.2 µM): 15%
growth inhibition ([7]; at 3.7 µM): -17%
growth inhibition ([7]; at 11.0 µM): 2%
growth inhibition ([7]; at 33.0 µM): 55%
growth inhibition ([7]; at 100.0 µM): 84% (active)
growth inhibition ([8]; at 1.2 µM): -50%
growth inhibition ([8]; at 3.7 µM): -61%
growth inhibition ([8]; at 11.0 µM): -55%
growth inhibition ([8]; at 33.0 µM): -50%
growth inhibition ([8]; at 100.0 µM): -44%
growth inhibition ([9]; at 1.2 µM): -34%
growth inhibition ([9]; at 3.7 µM): -26%
growth inhibition ([9]; at 11.0 µM): -14%
growth inhibition ([9]; at 33.0 µM): 43%
growth inhibition ([9]; at 100.0 µM): 88% (active)
growth inhibition ([10]; at 1.2 µM): -3%
growth inhibition ([10]; at 3.7 µM): 3%
growth inhibition [10, 17]: 99% (active)
growth inhibition ([10]; at 11.0 µM): 12%
growth inhibition ([10]; at 33.0 µM): 55%
growth inhibition [10, 18]: 99% (active)
growth inhibition ([10]; at 50.0 µM): 68.3%
growth inhibition ([10]; at 100.0 µM): 89% (active)
growth inhibition ([11]; at 1.2 µM): -72%
growth inhibition ([11]; at 3.7 µM): -67%
growth inhibition [11, 17]: 99% (active)
growth inhibition ([11]; at 11.0 µM): -39%
growth inhibition ([11]; at 33.0 µM): 56%
growth inhibition [11, 18]: 99% (active)
growth inhibition ([11]; at 50.0 µM): 83.9% (active)
growth inhibition ([11]; at 100.0 µM): 84% (active)
growth inhibition ([12]; at 1.2 µM): -61%
growth inhibition ([12]; at 3.7 µM): -54%
growth inhibition ([12]; at 11.0 µM): -60%
growth inhibition ([12]; at 33.0 µM): -7%
growth inhibition ([12]; at 100.0 µM): 84% (active)
growth inhibition [13, 17]: -2%
growth inhibition [13, 18]: 94% (active)
growth inhibition ([13]; at 50.0 µM): 19.4%
growth inhibition ([14]; at 1.2 µM): 0%
growth inhibition ([14]; at 3.7 µM): 5%
growth inhibition ([14]; at 11.0 µM): 21%
growth inhibition ([14]; at 33.0 µM): 83% (active)
growth inhibition ([14]; at 100.0 µM): 82% (active)
growth inhibition [15, 17]: 56%
growth inhibition [15, 18]: 95% (active)
growth inhibition ([15]; at 50.0 µM): 76.8% (active)
growth inhibition ([16]; at 1.2 µM): -6%
growth inhibition ([16]; at 3.7 µM): -15%
growth inhibition [16, 17]: 29%
growth inhibition ([16]; at 11.0 µM): -1%
growth inhibition ([16]; at 33.0 µM): 39%
growth inhibition [16, 18]: 92% (active)
growth inhibition ([16]; at 50.0 µM): 78.2% (active)
growth inhibition ([16]; at 100.0 µM): 87% (active)
growth inhibition ([1]; at 1.2 µM): -22%
growth inhibition ([1]; at 3.7 µM): -36%
growth inhibition ([1]; at 11.0 µM): -20%
growth inhibition ([1]; at 33.0 µM): 16%
growth inhibition ([1]; at 100.0 µM): 80% (active)
growth inhibition ([2]; at 1.2 µM): -41%
growth inhibition ([2]; at 3.7 µM): -25%
growth inhibition ([2]; at 11.0 µM): -32%
growth inhibition ([2]; at 33.0 µM): 26%
growth inhibition ([2]; at 100.0 µM): 85% (active)
growth inhibition ([3]; at 1.2 µM): -29%
growth inhibition ([3]; at 3.7 µM): -39%
growth inhibition ([3]; at 11.0 µM): -25%
growth inhibition ([3]; at 33.0 µM): 38%
growth inhibition ([3]; at 100.0 µM): 88% (active)
growth inhibition [4, 17]: 99% (active)
growth inhibition [4, 18]: 99% (active)
growth inhibition ([4]; at 50.0 µM): 54%
growth inhibition ([5]; at 1.2 µM): -30%
growth inhibition ([5]; at 3.7 µM): -8%
growth inhibition ([5]; at 11.0 µM): 2%
growth inhibition ([5]; at 33.0 µM): 50%
growth inhibition ([5]; at 100.0 µM): 87% (active)
